Screening data: PubChem, National Center for Advancing Translational Sciences (NCATS)
D2 PAM-1: human D2 receptor positive allosteric modulation. P14416. DiscoveRx D2 beta-arrestin cells, luminescence, 90 min; 100% = 57 uM dopamine signal. potentiation, % (no concentration beside the values). 360,000 compounds, 0.23% hits; in the data active = potentiation above about 50%
Target sequence (P14416 whole entry, looked up): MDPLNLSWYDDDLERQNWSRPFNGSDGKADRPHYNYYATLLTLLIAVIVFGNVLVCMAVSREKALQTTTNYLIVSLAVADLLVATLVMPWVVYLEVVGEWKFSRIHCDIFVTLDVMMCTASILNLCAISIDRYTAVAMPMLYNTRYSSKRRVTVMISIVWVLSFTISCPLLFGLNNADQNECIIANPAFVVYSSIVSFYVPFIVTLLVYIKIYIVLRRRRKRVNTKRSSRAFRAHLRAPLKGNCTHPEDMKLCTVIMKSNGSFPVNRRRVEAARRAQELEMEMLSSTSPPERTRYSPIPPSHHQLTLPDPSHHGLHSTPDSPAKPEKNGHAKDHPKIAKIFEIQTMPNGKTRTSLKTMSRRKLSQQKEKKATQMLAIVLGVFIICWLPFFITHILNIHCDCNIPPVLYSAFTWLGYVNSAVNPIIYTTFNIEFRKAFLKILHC
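PathHunter beta-arrestin assay in DiscoveRx D2 cells. Compounds were added with an EC20 of dopamine (50 nM final) for 90 min at 37 deg C. Luminescence was read 1 h after detection reagent, with 57 uM dopamine as the EC100 control.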
D2 antag: antagonists of human D2 dopamine receptor | AID 485344 | 340,000 compounds, 2% hits | P14416 | HEK293 TREx D2 cells, calcium flux, dopamine EC80 | inhibition, % at 10 µM; in the data active = inhibition above about 30%; inactive = below that, where a call was filed; note: 0% is about no effect
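In this primary screen, negative modulation is detected by tracking calcium flux after an EC80 dopamine challenge in inducible HEK293 T-REx D2 cells preexposed to test compound for 180 s.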
D2 ag-1: agonists of human D2 dopamine receptor (beta-arrestin) | DiscoveRx PathHunter D2 beta-arrestin, luminescence, 90 min; 100% = 57 uM dopamine signal | AID 624465 | 360,000 compounds, 0.084% hits | activation, % (concentration not given with the values); in the data active = activation above about 40%
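Agonist mode: compounds alone added to overnight-plated D2 PathHunter cells for 90 min at 37 C, with 57 uM final dopamine (EC100) defining full response. Beta-arrestin recruitment detected by chemiluminescent reagent, read after 1 h at ambient temperature.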
D2 ag-2: D2 dopamine receptor (human) agonism. P14416. AID 485358. 340,000 compounds, 0.53% hits. HEK293 T-REx D2 cells, calcium flux agonist mode. activation, % at 2 µM;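 active = activation over 3 SD above normal in the single-dose calcium agonist read, cut at about 30% in these data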; note: 0% is about no effect
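Tetracycline-induced HEK293 Trex cells with D2 receptor force-coupled to calcium signaling, plated overnight at 30 C and loaded with no-wash calcium dye. Calcium flux read kinetically for 180 s after compound addition; responses flag agonists.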
D2 PAM-2: D2 dopamine receptor (human) potentiation; P14416; 340,000 compounds, 0.34% hits; potentiation, % at 10 µM; HEK293 T-REx D2, calcium flux, EC20 dopamine potentiation;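 active = potentiation over 3 SD above the plate norm, cut at about 30% in these data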; note: 0% is about no effect
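Primary screen. Calcium kinetics in induced HEK293 T-REx D2 cells: compound pre-addition 180 s, EC20 dopamine, 180 s more.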
The depositor's hits bear a star. Shown are actives, neighbours in structure and some others; about 2.4% of the full set was active somewhere.

How did CCNc1sc(S(C)(=O)=O)nc1S(=O)(=O)c1ccc(Cl)cc1 do in these assays?
D2 PAM-1: 0; D2 ag-1: -2

Results for CC(Nc1ccc2ccccc2c1)C(=O)N/N=C/c1ccncc1 (configuration not stated) ?
D2 PAM-1: -1; D2 ag-1: 10

What do the screens show for `CCOC(=O)c1cc(OC(=O)c2cccc(F)c2)n(-c2ccccc2)n1`?
D2 ag-2: 0; D2 PAM-2: -7

What do the screens show for `Cc1cc(NC(=O)CCC(=O)N(c2ccc(F)cc2)C(C(=O)NC2CCCC2)c2ccc(C)o2)no1` (configuration not stated)?
D2 PAM-1: -5; D2 antag: 14; D2 ag-1: 1; D2 ag-2: 1; D2 PAM-2: 18

How did CC(C(=O)NCC1CCCCC1)N1CCc2ccccc2C1 (configuration not stated) do in these assays?
D2 PAM-1: -31; D2 antag: 54*; D2 ag-1: -1; D2 ag-2: 2; D2 PAM-2: -19

What do the screens show for `CCOc1ccc(NC(=O)c2ccc3c(c2)OCCO3)cc1S(=O)(=O)N(CC)CC`?
D2 PAM-1: -8; D2 antag: 32*; D2 ag-1: -2; D2 ag-2: 0; D2 PAM-2: -9

What do the screens show for `Cc1c(Cl)cccc1N1C(=O)CC(N(O)c2ccccc2)C1=O` (configuration not stated)?
D2 PAM-1: 55*; D2 antag: 0; D2 ag-1: 6; D2 ag-2: 1; D2 PAM-2: 7

What do the screens show for `CCOc1ccc(C(=O)NNC(=O)CN2C(=O)NC3(CCCC3)C2=O)cc1`?
D2 PAM-1: 3; D2 antag: 42*; D2 ag-1: -4; D2 ag-2: 0; D2 PAM-2: -11

Results for CC[C@]12CCCN3CCc4c(n(c5ccccc45)[C@](O)(C(=O)OC)C1)[C@@H]32 ?
D2 PAM-1: 13; D2 antag: -11; D2 ag-1: -4; D2 ag-2: 1; D2 PAM-2: 14

Results for CCN(CC)c1ccc(/C=C(\C#N)c2nc(-c3cccs3)c(NC(C)=O)s2)cc1 ?
D2 antag: 6; D2 ag-2: 33*; D2 PAM-2: -3

What do the screens show for `COc1ccccc1NC(=O)/C(C#N)=C/c1c(C)nn(-c2ccc(F)cc2)c1Cl`?
D2 PAM-1: -2; D2 antag: -4; D2 ag-1: 3; D2 ag-2: 32*; D2 PAM-2: -13

What do the screens show for `O=[N+]([O-])c1ccc(C[n+]2ccc(Cc3ccccc3)cc2)cc1`?
D2 PAM-1: 10; D2 antag: 3; D2 ag-1: 13; D2 ag-2: 0; D2 PAM-2: -1

How did Cc1cccc(-c2nc(CSc3nc4c(c(=O)[nH]3)CCC4)c(C)o2)c1 do in these assays?
D2 PAM-1: 8; D2 antag: 43*; D2 ag-1: 8; D2 ag-2: 0; D2 PAM-2: 8

How did CCOc1ccccc1Nc1ccc2cc(S(=O)(=O)N3CCCCC3)ccc2n1 do in these assays?
D2 ag-2: 0; D2 PAM-2: 3

What do the screens show for `c1ccc(C(c2nnnn2Cc2ccco2)N2CCN(c3nc4ccccc4s3)CC2)cc1` (configuration not stated)?
D2 PAM-1: 26; D2 antag: 12; D2 ag-1: 0; D2 ag-2: -1; D2 PAM-2: 30*

How did COc1cccc(CNC(=O)c2c(O)nc3ccccn3c2=O)c1 do in these assays?
D2 ag-2: -1; D2 PAM-2: -19

Results for O=C(Cn1ccn(-c2ccc(F)cc2)c(=O)c1=O)Nc1ccccc1C(F)(F)F ?
D2 ag-2: 0; D2 PAM-2: -2

Results for Cc1ccc(Oc2cnc3ccccc3n2)cc1 ?
D2 PAM-1: -3; D2 antag: -4; D2 ag-1: -3; D2 ag-2: 1; D2 PAM-2: -6

What do the screens show for `O=C(O)c1ccccc1SCc1nc2ccccn2c1Br`?
D2 PAM-1: -10; D2 antag: 51*; D2 ag-1: -6; D2 ag-2: 0; D2 PAM-2: 0

What do the screens show for `COCCNC(=O)CCCn1c(SCc2ccccc2Cl)nc2c(sc3ccccc32)c1=O`?
D2 ag-2: 0; D2 PAM-2: -7

Results for Cc1ccccc1OCC(O)CN1CCN(CC(O)COc2ccccc2C)CC1 (configuration not stated) ?
D2 PAM-1: -27; D2 antag: 62*; D2 ag-1: -3; D2 ag-2: 1; D2 PAM-2: -30

How did Nc1nc(SCCO)[nH]c(=O)c1NC(=O)c1ccco1 do in these assays?
D2 PAM-1: -1; D2 antag: -10; D2 ag-1: -5; D2 ag-2: 0; D2 PAM-2: -12

What do the screens show for `C=CC[C@H](CC(=O)OC(C)(C)C)C(=O)OC[C@H]1CCCN1C(=O)[C@H](CC=C)CC(=O)NCCO`?
D2 PAM-1: -13; D2 ag-1: 0

What do the screens show for `CC(=O)/C(=N\Nc1ccccc1)Oc1ccc([N+](=O)[O-])cc1`?
D2 PAM-1: 1; D2 antag: 11; D2 ag-1: 0; D2 ag-2: 0; D2 PAM-2: 34*

How did Cc1cc(C)n2nc(CCc3nc4nc(C)cc(C)n4n3)nc2n1 do in these assays?
D2 antag: 6; D2 ag-2: -1; D2 PAM-2: 2

How did O=C(Nc1nncs1)c1ccc(Br)c(S(=O)(=O)N2CCCC2)c1 do in these assays?
D2 PAM-1: -3; D2 antag: 56*; D2 ag-1: -2; D2 ag-2: 0; D2 PAM-2: -2

How did COc1cc(NC(=O)Nc2nc(C(N)C(C)C)cs2)cc(OC)c1OC (configuration not stated) do in these assays?
D2 PAM-1: 1; D2 ag-1: 4

How did CC(=O)c1cccc(NC(=O)c2ccc(C)c(S(=O)(=O)N3CCOCC3)c2)c1 do in these assays?
D2 PAM-1: -3; D2 antag: 50*; D2 ag-1: -1; D2 ag-2: 1; D2 PAM-2: 9

What do the screens show for `CCN(CC)c1ccc2c(c1)oc(=O)c1c(Cl)cc(=O)oc12`?
D2 PAM-1: -33; D2 antag: 51*; D2 ag-1: -5; D2 ag-2: 48*; D2 PAM-2: -5

What do the screens show for `CC1=C(C(N)=O)C(c2cccnc2)n2nc(SCc3ccccc3Cl)nc2N1` (configuration not stated)?
D2 PAM-1: 1; D2 antag: 35*; D2 ag-1: 0; D2 ag-2: -2; D2 PAM-2: 0

What do the screens show for `Cc1nn2c(N3CCOCC3)cc(C(C)(C)C)nc2c1-c1ccc(Cl)cc1`?
D2 PAM-1: 5; D2 antag: -6; D2 ag-1: -2; D2 ag-2: -1; D2 PAM-2: 2

How did N/C(=N\OC(=O)c1cccc([N+](=O)[O-])c1)c1ccccn1 do in these assays?
D2 PAM-1: 22; D2 antag: 8; D2 ag-1: inconclusive; D2 ag-2: 0; D2 PAM-2: -1
